Compound activity (PubChem)
The list is not random: actives were taken first. Their share in the collection is about 4.1%.
DAX1 inh-1: inhibits human nuclear receptor DAX1; HEK293 Gal4-DAX1 luciferase reporter, luminescence; hit rate 0.99% among 340,000; AID 504766; P51843; inhibition, % at 6.75 µM;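 active = inhibition above the mean over all tested compounds plus 3 SD, cut at about 4.2% in these data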;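 also: 0% = DAX1-transfected cells with DMSO and 100% = empty-vector control cells with DMSO; inhibition shows as a rise in luminescence from relieved DAX1 repression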
hgDAF12 agonist: agonists of H. glycines DAF-12 nuclear receptor. HEK293 GAL4-hgDAF12 UAS-luciferase reporter, agonist luminescence; normalized to butyrate control. activation, % at 6.8 µM. hit rate 1.8% among 370,000. AID 687014;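 active = activation above a cutoff set at the mean of all screened compounds plus 3 SD, cut at about 10% in these data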;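 also: 0% = DMSO wells and 100% = sodium butyrate wells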
hcDAF12 agonist: H. contortus DAF-12 activation, primary screen; activation, % at 6.8 µM; hit rate 1.4% among 370,000; HEK293 hcDAF-12 lit1-tk-luc reporter, luminescence; 0% DMSO, 100% Δ7-dafachronic acid;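 active = activation above the mean of all tested compounds plus 3 SD, cut at about 5.5% in these data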;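 also: 100% = response to 3 µM Δ7-dafachronic acid high control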
DAX1 inh-2: DAX1 (NR0B1) inhibition, primary screen. HEK293T StAR-luciferase reporter, SF-1/DAX-1 repression relief. inhibition, % at 6.8 µM. hit rate 1.1% among 370,000. AID 652010;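 active = inhibition above the mean over all tested compounds plus 3 SD, cut at about 3.6% in these data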;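 also: 0% = DAX-1 cells with DMSO and 100% = cells lacking DAX-1 with DMSO; higher inhibition means more luminescence from relief of DAX-1 repression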
ssDAF-12 act: S. stercoralis DAF-12 activation, primary screen | activation, % at 6.8 µM | hit rate 1% among 370,000 | AID 652126 | HEK293 ssDAF-12/GRIP1 lit1-tk-luc reporter, luminescence; % of 3 µM dafachronic acid response;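 active = activation above the mean over all tested compounds plus 3 SD, cut at about 0.9% in these data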;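 also: 0% = DMSO-only wells and 100% = 3 µM delta7-dafachronic acid wells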
LXRb hcDAF ctr: counter-screen for hcDAF-12 agonists: agonists of human LXR-beta; 3,400 tested, under 10 active; HEK293 Gal4-LXR tk-luc reporter, luminescence, 24 h; normalized: DMSO 0%, positive control 100%; shares compounds with hcDAF12 agonist; activation, % at 6.8 µM;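 active = mean percent activation of the reporter above a cutoff set as the average over tested compounds plus their standard deviation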
Target sequence (P55055 whole entry, looked up, the tested form may be a part): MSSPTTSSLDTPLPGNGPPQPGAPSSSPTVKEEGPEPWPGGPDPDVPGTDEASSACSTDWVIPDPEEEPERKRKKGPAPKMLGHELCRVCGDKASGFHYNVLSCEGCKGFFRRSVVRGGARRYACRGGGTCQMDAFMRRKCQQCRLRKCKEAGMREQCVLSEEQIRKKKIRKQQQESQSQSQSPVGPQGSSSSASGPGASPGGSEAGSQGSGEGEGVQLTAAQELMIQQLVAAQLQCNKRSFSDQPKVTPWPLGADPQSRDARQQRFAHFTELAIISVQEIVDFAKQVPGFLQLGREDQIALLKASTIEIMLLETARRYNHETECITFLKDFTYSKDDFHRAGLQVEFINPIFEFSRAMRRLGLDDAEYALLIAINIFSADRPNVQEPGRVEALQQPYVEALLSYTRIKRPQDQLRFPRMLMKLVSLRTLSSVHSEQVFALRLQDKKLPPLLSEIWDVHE
hcDAF12 conf: confirmation of H. contortus DAF-12 agonists; shares compounds with hcDAF12 agonist; HEK293 hcDAF-12 lit1-tk-luc reporter, luminescence; % of Δ7-dafachronic acid response; activation, % at 6.8 µM; hit rate 61% among 3,400; AID 743032;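 active = mean activation across triplicate tests above the threshold derived from the earlier primary screen, cut at about 5.5% in these data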;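 also: 0% = DMSO only wells and 100% = 3 µM Δ7-dafachronic acid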
Active calls of the source: *; / = no result shown.

SMILES | DAX1 inh-1 | hgDAF12 agonist | hcDAF12 agonist | DAX1 inh-2 | ssDAF-12 act | LXRb hcDAF ctr | hcDAF12 conf
CCc1ccccc1NC(=O)NC1CCCCC1 | 1 | 1 | -1 | 0 | -1 | / | /
CCOC(=O)C/C(=N\Nc1ncnc2ccccc12)c1ccccc1 | 1 | 6 | 11* | 2 | 1 | 0 | 5
O=C(Cn1cc(SCc2ccccc2Cl)c2ccccc21)N1CCOCC1 | -1 | 6 | 11* | 1 | -1 | 0 | 5
COc1ccc(OC)c(S(=O)(=O)N2CCC(C(=O)NCC3COCCO3)CC2)c1 (stereo not given) | / | 1 | -3 | 1 | 0 | / | /
Cc1nnc(NC(=O)c2cc3ccccc3o2)s1 | 2 | 7 | 4 | 1 | 0 | / | /
COc1cccc(/C=N/NC(=O)c2ccoc2C)c1 | 3 | 11* | 7.2* | 2 | 0 | 1 | 5
CC1CCCC(C)N1C(=O)c1cc(-c2ccc3c(c2)OCO3)on1 (stereo not given) | 1 | 11* | 6.6* | 2 | 0 | 1 | 5
O=C(Cn1cccn1)c1ccccc1 | -1 | -1 | 0 | 1 | -1 | / | /
COc1ccc(C(=O)CC(=O)c2ccccc2O)cc1OC | 2 | 1 | 0 | 0 | -1 | / | /
COc1ccccc1OCCNC(=O)c1cc(F)c(F)cc1Cl | 1 | 3 | 7.8* | 0 | 0 | 0 | 3
O=C(/C(=C(\[O-])c1ccccc1)[n+]1ccc2ccccc2c1)c1ccccc1 | 0 | 3 | 8.1* | 1 | 1 | 0 | 5
O=C(CSc1nc(-c2ccccc2)ns1)N1CCOCC1 | 1 | 4 | 0 | 2 | 0 | / | /
Cc1cc(C2=NNC(=NC3CCCCC3)SC2)c(C)n1-c1c(C)n(C)n(-c2ccccc2)c1=O | 0 | -1 | 1 | -1 | -2 | / | /
CC(C)CN(CC(C)C)C(=O)CSc1nc2cccnc2n1C | / | -5 | -3 | -2 | -1 | / | /
Cc1cc(C)nc(NC(=O)c2cc3ccccc3o2)n1 | 1 | 3 | 0 | 0 | -1 | / | /
Cc1ccc(C(=O)N/C(=C\c2ccc(-c3ccccc3[N+](=O)[O-])o2)C(=O)NCCCN2CCOCC2)cc1 | -1 | -1 | 7.3* | -5 | 0 | 0 | 2
CC(=O)N1CCc2cc(S(=O)(=O)NCCC(=O)NCc3ccccc3)ccc21 | / | -3 | -2 | -1 | -1 | / | /
CCOc1cc(C(=O)N/N=C/c2cn(-c3ccccc3)nc2-c2cc3ccccc3o2)cc(OCC)c1OCC | 3 | 9 | 7.9* | 2 | 0 | 1 | 5.8*
O=C(N/N=C/c1cccnc1)c1ccc2ccccc2c1O | 1 | 0 | 2 | 2 | -1 | / | /
CCc1ccc(N2NC(=O)/C(=C/C=C/c3ccco3)C2=O)cc1 | -1 | 0 | 7.7* | 0 | 0 | 0 | 1
O=C(/C=C(\Nc1ccc(Br)c(F)c1)c1ccccc1)c1ccccc1 | / | 5 | 1 | 0 | -1 | / | /
Cc1nc2scc(-c3cccs3)c2c(=O)[nH]1 | 0 | -2 | -1 | -1 | -1 | / | /
CCNC(=O)N1CCN(c2ccc(N3CCN(C(=O)NCC)[C@@H](C)C3)c(C)c2)[C@@H](C)C1 | / | 0 | -2 | 0 | -1 | / | /
CCOc1ccc(NC(=O)CN2CCCN(c3ccc(OC)cc3)CC2)cc1 | / | -1 | -3 | -1 | -1 | / | /
Cc1noc(C)c1S(=O)(=O)N(C)C[C@@H]1OCc2cnnn2CCCC(=O)N([C@@H](C)CO)C[C@@H]1C | / | -1 | -2 | 0 | -1 | / | /
SMILES | DAX1 inh-1 | hgDAF12 agonist | hcDAF12 agonist | DAX1 inh-2 | ssDAF-12 act | LXRb hcDAF ctr | hcDAF12 conf
COc1cccc2c1SCc1ccccc1C2CC(N)=O (stereo not given) | 1 | 0 | 6.8* | 1 | 0 | 0 | 3
CC(C)CCNC(=O)CCC(=O)NNc1nc2ccccc2c2nc(-c3ccccc3)nn12 | -1 | 2 | 6.8* | 0 | 0 | 0 | 2
CCC(C)[C@H](NC(=O)[C@H](CC(C)C)NC(=O)OC(C)(C)C)C(=O)N[C@@H](Cc1ccccc1)C(=O)OC (stereo not given in full) | / | 2 | 0 | 0 | -1 | / | /
C/C(=N\NC(=O)c1ccccc1O)C1C(=O)c2ccccc2C1=O | 1 | 10 | 6.9* | 2 | 0 | 0 | 3
C#CCNC(=O)C[C@H]1C[C@@]2(C(=O)OCC)CCCC3=C2N(CCC3)C1=O | / | -1 | 0 | -1 | 0 | / | /
CC(CCN1CCC(C(O)(c2ccccc2)c2ccccc2)CC1)Oc1ccc(OC(F)(F)F)cc1 (stereo not given) | / | 5 | 7.5* | 0 | 0 | 0 | 3
CC(C)CN1C(=O)[C@]2(CC(=O)N(C)C2c2ccccc2)c2cc(-n3cc(CO)nn3)ccc21 (stereo not given in full) | / | -3 | 0 | 1 | 0 | / | /
COc1ccc(C(=O)C[n+]2ccc3ccccc3c2C)cc1 | 8.6* | 9 | 13* | 1 | 1.8* | 1 | 14*
CC(Oc1ccc2c3c(c(=O)oc2c1)CCCC3)C(=O)NCC1CCC(C(=O)O)CC1 (stereo not given) | 1 | 0 | -1 | -1 | -1 | / | /
O=S1(=O)c2ccc(Br)cc2OC[C@@H](Cc2ccccc2)N1Cc1cn(Cc2ccc(C(F)(F)F)cc2)nn1 | / | 0 | 2 | 1 | 0 | / | /
COc1cc(OC)c(C(=O)O/N=C(\N)c2ccc(C)cc2)cc1OC | -1 | -1 | 0 | 0 | -1 | / | /
O=C(COC(=O)c1cccc(Cl)c1Cl)NCCN1C(=O)CSC1=O | 0 | 1 | 9.0* | 0 | 1 | 0 | 1
COc1c(-c2ccc(O)cc2)oc2cc(O)cc(O)c2c1=O | 3 | -1 | -1 | 1 | -1 | / | /
CCOc1ccc(N=NC2C(=O)N(C(N)=S)N=C2C)cc1 (stereo not given) | 4 | 8 | 6.6* | 3 | 0.9* | 1 | 5
CC(C)=CCC/C(C)=C/CN1CC(=O)N2[C@H](C[C@@]3(n4ccc5ccccc54)c4ccccc4N(S(=O)(=O)c4ccccc4)[C@@H]23)C1=O | / | 0 | 1 | -1 | -1 | / | /
Cc1cccc2cc3c(nc12)-c1ccccc1C3=O | 1 | 2 | 7.2* | 1 | 0 | 0 | 5
Cc1ccnc(NS(=O)(=O)c2ccc(NC(=O)c3ccc(S(=O)(=O)N4CC(C)OC(C)C4)cc3)cc2)n1 (stereo not given) | 0 | 0 | 19* | 1 | -1 | 0 | 1
Cc1ccc(NC(=O)c2c(Cl)nc3ccccn23)cc1 | 3 | 13* | 12* | 3 | 1.1* | 1 | 10*
Cc1ccc(-c2cc(C(=O)n3cnc4ccccc43)c3ccccc3n2)cc1C | 1 | 7 | 8.1* | 3 | 1.5* | 0 | 4
O=c1cc(O)nc(SCc2ccccc2)[nH]1 | 1 | -2 | 6.7* | 0 | -2 | 0 | 2
